This is an account of results in PubChem BioAssay (EPA / NIEHS).

Test [1] concerns turtle Thyroid Hormone Receptor, alpha (TRa), gene 101949057. Put plainly: ATG_trTRa_XSP2: Attagene TRANS-FACTORIAL Multi-Species (XSP1) HepG2 Assay for turtle Thyroid Hormone Receptor, alpha (TRa) (AID 2283834).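 Further: hits raise reporter mRNA over the DMSO baseline so AC50 marks activators.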 A digest of the protocol: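 HepG2 cells transiently transfected with GAL4-UAS reporter units for chimeric turtle TRa-Gal4; mRNA measured 24 h after dosing by RT-PCR and capillary electrophoresis fluorescence, gain of signal fitted against DMSO.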

Test [2] in a line: ATG_M_61_XSP2: Attagene TRANS-FACTORIAL Multi-Species (XSP2) HepG2 Assay for M61 Transcription Factor (Internal Marker) (AID 2283835; active means hit-call score of the fitted dose curve at least 0.9, where 1 is the maximum; inactive means score below 0.9;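 further: active means a rise in signal above the DMSO baseline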). The procedure, abridged: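 Internal background marker, read as RT-PCR/capillary-electrophoresis reporter mRNA 24 h post-dose in transiently transfected HepG2 cells. Androgen receptor stimulated with 3 nM 6-alpha-fluorotestosterone plus 1.5 nM norgestrel; gain of signal versus DMSO analysed.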

Test [3] deals with zebrafish Thyroid Hormone Receptor beta (TRb), thrb (gene 30607) (UniProt Q9PVE4). Put plainly: ATG_zfTRb_XSP2: Attagene TRANS-FACTORIAL Multi-Species (XSP1) HepG2 Assay for zebrafish Thyroid Hormone Receptor beta (TRb) (AID 2283836).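 On AC50: potency for induction of reporter signal above DMSO so agonist direction.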 The procedure, abridged:
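Reporter transcripts measured by RT-PCR, 6-FAM labelling, HpaI digestion and capillary electrophoresis after 24 h chemical exposure. Human HepG2 cells carry an exogenous zebrafish TRb-GAL4 chimera; medium included 3 nM 6-alpha-fluorotestosterone plus 1.5 nM norgestrel.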

In test [4] the target is human Thyroid hormone Receptor alpha (TRa), THRA (gene 7067) (UniProt P10827). Put plainly: ATG_hTRa_XSP2: Attagene TRANS-FACTORIAL Multi-Species (XSP2) HepG2 Assay for human Thyroid hormone Receptor alpha (TRa) (AID 2283838). A digest of the protocol: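 Reporter transcripts were read by RT-PCR with fluorescent primer extension, HpaI digestion and capillary electrophoresis. These came from HepG2 cells carrying multiplexed TRa-Gal4 TRANS constructs, harvested 24 hours after dosing. The medium also held 6-alpha-fluorotestosterone (3 nM) and norgestrel (1.5 nM), and increases were fitted against DMSO.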
Chain of human Thyroid hormone Receptor alpha (TRa), THRA (gene 7067) (P10827 whole entry, looked up, the tested form may be a part): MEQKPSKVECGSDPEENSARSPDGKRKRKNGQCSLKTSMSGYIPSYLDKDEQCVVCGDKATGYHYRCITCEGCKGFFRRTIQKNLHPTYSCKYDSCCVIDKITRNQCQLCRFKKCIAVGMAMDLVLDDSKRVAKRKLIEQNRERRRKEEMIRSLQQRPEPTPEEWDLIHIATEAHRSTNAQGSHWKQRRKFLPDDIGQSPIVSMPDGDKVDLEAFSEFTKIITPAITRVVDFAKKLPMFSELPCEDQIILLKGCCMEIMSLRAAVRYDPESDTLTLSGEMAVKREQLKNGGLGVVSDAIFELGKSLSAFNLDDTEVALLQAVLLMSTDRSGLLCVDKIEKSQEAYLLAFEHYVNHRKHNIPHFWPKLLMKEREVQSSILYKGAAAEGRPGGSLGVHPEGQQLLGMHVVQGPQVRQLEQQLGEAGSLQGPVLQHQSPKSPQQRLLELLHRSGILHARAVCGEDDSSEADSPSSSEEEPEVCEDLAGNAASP

The target in test [5] is human Thyroid hormone Receptor beta (TRb), THRB (gene 7068) (UniProt P10828). Put plainly: ATG_hTRb_XSP2: Attagene TRANS-FACTORIAL Multi-Species (XSP2) HepG2 Assay for human Thyroid hormone Receptor beta (TRb) (AID 2283840).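 Further: actives raise reporter mRNA so potency reflects agonist-like gain of signal.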 A digest of the protocol:
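HepG2 transiently transfected with a multi-species panel including a human TRb–Gal4 chimera driving Gal4-UAS reporters; medium contained 3 nM 6-alpha-fluorotestosterone and 1.5 nM norgestrel. 24 h dosing; RT-PCR/capillary electrophoresis readout; positive-direction fit vs DMSO.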

In test [6] the test system is Sodium/Iodide Symporter (NIS), SLC5A5 (gene 6528). Put plainly: CPHEA_Stoker_NIS_Inhibition_RAIU: CPHEA's Radioactive Iodide Uptake (RAIU) Assay for Sodium/Iodide Symporter (NIS) Inhibition, Stoker and Laws Labs (AID 2283841). The procedure, abridged: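 Test chemicals, six concentrations from 0.001 to 100uM in 0.5% DMSO, were co-incubated with carrier-free 125I (final 329pM) on hNIS-HEK293T-EPA monolayers in pH 7.4 HEPES-buffered HBSS. Plates stood 2 hours at room temperature, then were washed cold and counted.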

A short description of test [7]: CPHEA_Stoker_NIS_Cytotoxicity: Cytotoxicity Assessment for CPHEA's Radioactive Iodide Uptake (RAIU) Assay for Sodium/Iodide Symporter (NIS) Inhibition, Stoker and Laws Labs (AID 2283897).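 On AC50: active means loss of ATP signal versus DMSO meaning cytotoxicity.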 The procedure, abridged:
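Viability in hNIS-HEK293T-EPA cells is scored as a drop in luciferase-detected ATP following 2-hour room-temperature exposure (0.001–100uM; triplicate wells, three cell passages), with DMSO as negative control.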

Test [8] has as its target frog Thyroid hormone Receptor alpha (TRa), thra-a (gene 397942) (UniProt P15204). Put plainly: ATG_frTRa_XSP2: Attagene TRANS-FACTORIAL Multi-Species (XSP2) HepG2 Assay for frog Thyroid hormone Receptor alpha (TRa) (AID 2283839).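 On AC50: AC50 reflects induction of frog TRa-driven reporter mRNA above DMSO baseline.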 The procedure, abridged:
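HepG2 transiently transfected with multiplexed GAL4-UAS reporters driven by frog TRa-Gal4 chimeras; 24 h chemical exposure. Reporter mRNA quantified by RT-PCR, FAM labelling, HpaI digestion and capillary electrophoresis; gain of signal versus DMSO.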

A short description of test [9]: ATG_XTT_Cytotoxicity_XSP2: Cytotoxicity Assessment in the Attagene TRANS-FACTORIAL Multi-Species (XSP2) HepG2 Assay (AID 2283837). How it is done:
ATG_XSP2_XTT_Cytotoxicity_multi-species is a cell-based, single-readout assay that uses HepG2, a human liver cell line, with measurements taken at 24 hours after chemical dosing in a 24-well plate.ATG_XTT_Cytotoxicity_XSP2 is an assay component measured from the ATG_XSP2_XTT_Cytotoxicity_multi-species assay. It is designed to make measurements of cell number, a form of viability reporter, as detected with fluorescence intensity signals by XTT cytotoxicity assay technology.Data from the assay component ATG_XTT_Cytotoxicity_XSP2 was analyzed into 1 assay endpoint. This assay endpoint, ATG_XTT_Cytotoxicity_XSP2, was analyzed in the positive analysis fitting direction relative to DMSO as the negative control and baseline of activity. Using a type of viability reporter, loss-of-signal activity can be used to understand changes in the viability. Furthermore, this assay endpoint can be referred to as a primary readout, because the performed assay has only produced 1 assay endpoint. To generalize the intended target to other relatable targets, this assay endpoint is annotated to the cell cycle intended target family, where the subfamily is cytotoxicity.
Human liver HepG2 cells are transiently transfected with multiple reporter transcription units (MRTUs) in 6-well plates using FuGene 6 reagent (Roche; 3 ml FuGene/1 mg DNA). The MRTU constructs are regulated by a cis-regulating element (promoter). […] A major difference between the CIS and TRANS system is that in CIS activities of endogenous TFs are measured, whereas the TRANS assay evaluates changes in activities of exogenous, chimeric NR-Gal4 proteins. […] At the end of 24 hour incubation, total RNA was isolated using TriZol reagent (Invitrogen). The isolated RNA is then reverse-transcribed using oligo(dT) primer and Mo-MLV reverse transcriptase (Invitrogen) with DNAse I (Ambion) treatment for 30 min. The one-tenth of the produced cDNA was amplified by PCR using Taq DNA polymerase (Invitrogen) and two reporter sequence-specific primers. The PCR products were fluorescently labeled by primer extension with 6-arboxyfluorescein (6-FAM) 5'-labeled reporter sequence-specific primer (2 min at 95 C, 20 s at 68 C and 10 min at 72 C) and these products were digested with 5U of HpaI (New England Biolabs) for 2h at 37 C. The fragments were purified using Qiaquick PCR columns (Qiagen), analyzed on an ABI 3130xL genetic analyzer (Applied Biosystems) with peak positions identified by using a set of X-rhodamine (ROX)-labeled MapMarker1000 molecular weight standards (BioVentures). The raw capillary electrophoresis data was processed using Attagraph software (Attagene).

Where “and” joins values, the source holds several entries; their conditions need not be identical. Equal values may be shown once. Results filed as inconclusive are left out. More than one record can exist for a structure, and the calls need not agree. Calls of active or inactive are those of the source. How the source made its calls, unless noted: active means hit-call score of the fitted dose curve at least 0.9, where 1 is the maximum; inconclusive means response in the unintended direction; inactive means score below 0.9.

Chain of zebrafish Thyroid Hormone Receptor beta (TRb), thrb (gene 30607) (Q9PVE4 whole entry, looked up, the tested form may be a part): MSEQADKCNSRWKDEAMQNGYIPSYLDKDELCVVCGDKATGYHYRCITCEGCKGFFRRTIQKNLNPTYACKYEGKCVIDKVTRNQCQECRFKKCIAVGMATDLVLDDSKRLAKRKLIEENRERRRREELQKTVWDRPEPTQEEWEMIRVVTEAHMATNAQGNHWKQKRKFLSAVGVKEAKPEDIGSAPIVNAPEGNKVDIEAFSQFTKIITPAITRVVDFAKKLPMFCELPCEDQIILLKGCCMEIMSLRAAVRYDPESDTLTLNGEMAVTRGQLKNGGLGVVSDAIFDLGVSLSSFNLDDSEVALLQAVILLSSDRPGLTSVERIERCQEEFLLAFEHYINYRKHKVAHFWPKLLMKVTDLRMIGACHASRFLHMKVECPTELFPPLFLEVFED
Chain of frog Thyroid hormone Receptor alpha (TRa), thra-a (gene 397942) (P15204 whole entry, looked up, the tested form may be a part): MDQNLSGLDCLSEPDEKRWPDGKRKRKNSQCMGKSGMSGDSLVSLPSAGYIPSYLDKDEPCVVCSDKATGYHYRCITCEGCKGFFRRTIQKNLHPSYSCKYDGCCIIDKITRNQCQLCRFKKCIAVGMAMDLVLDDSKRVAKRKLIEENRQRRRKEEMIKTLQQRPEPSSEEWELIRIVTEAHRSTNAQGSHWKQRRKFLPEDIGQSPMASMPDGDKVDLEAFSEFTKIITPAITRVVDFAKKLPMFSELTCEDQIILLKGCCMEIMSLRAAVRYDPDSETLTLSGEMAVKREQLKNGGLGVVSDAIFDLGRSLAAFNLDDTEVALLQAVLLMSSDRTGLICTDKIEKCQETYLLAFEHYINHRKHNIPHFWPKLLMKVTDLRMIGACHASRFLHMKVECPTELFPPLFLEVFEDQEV
Chain of human Thyroid hormone Receptor beta (TRb), THRB (gene 7068) (P10828 whole entry, looked up, the tested form may be a part): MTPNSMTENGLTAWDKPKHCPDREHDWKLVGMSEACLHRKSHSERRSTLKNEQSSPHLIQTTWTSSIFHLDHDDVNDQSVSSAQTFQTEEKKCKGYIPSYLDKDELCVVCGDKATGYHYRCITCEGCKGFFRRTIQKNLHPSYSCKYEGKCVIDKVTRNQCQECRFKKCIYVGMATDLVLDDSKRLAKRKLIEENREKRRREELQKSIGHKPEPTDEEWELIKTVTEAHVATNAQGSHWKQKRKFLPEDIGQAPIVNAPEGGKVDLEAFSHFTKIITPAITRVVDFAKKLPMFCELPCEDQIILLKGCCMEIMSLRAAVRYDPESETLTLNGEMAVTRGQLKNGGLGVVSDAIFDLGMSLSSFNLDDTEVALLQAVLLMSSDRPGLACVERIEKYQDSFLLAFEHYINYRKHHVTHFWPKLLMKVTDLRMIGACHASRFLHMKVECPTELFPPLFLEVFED

On to `CC1(C)CCC(Cc2ccc(Cl)cc2)C1(O)Cn1cncn1` (centres undefined), for which the result in [1], in test [2], in test [3], in [4], in test [5] and in test [6] was inactive. In test [7], the outcome was inactive.

Turning to `CC(C)(C)CC(C)(C)c1ccc(O)cc1`, the compound was called inactive in test [1], in test [2], in [3], in test [8], in [5] and in test [6]. Further, the outcome in test [7] was inactive.

Regarding `O=C(O)CCC(F)(C(F)(F)F)C(F)(F)F`, in test [6], the result was inactive.

In the case of `C[C@]12CC[C@H](O)CC1=CC[C@@H]1[C@@H]2CC[C@]2(C)C(=O)CC[C@@H]12`, the compound was classed as inactive in test [1], in test [2], in test [3] and in test [5].

For the compound `O=[N+]([O-])c1ccc(O)c([N+](=O)[O-])c1`, the outcome in [6] and in [7] was inactive.

On to `O=C(O)C(F)(F)C(F)(F)C(F)(F)C(F)(F)C(F)(F)C(F)(F)C(F)(F)C(F)(F)C(F)(F)C(F)(F)F`, for which the result in test [6] was inactive.

Consider `CC(C)(C)c1cc(O)ccc1O`, for which the outcome in [1], in [2], in test [3], in [4], in [8] and in test [5] was inactive.

As for `CC(C)C1CCC(Cc2ccc(Cl)cc2)C1(O)Cn1cncn1` (centres undefined), the result in [1], in test [2], in test [3], in test [4], in test [8] and in test [5] was inactive. In addition, the AC50 (in general, the concentration at which the activity in the assay is half-maximal) in test [9] is 42.8 µM (active); in [6], 20 µM (active); in [7] it was 87.6 µM (active).

As for `Clc1ccc(COC(Cn2ccnc2)c2ccc(Cl)cc2Cl)cc1` (centres undefined), the values for the AC50 in test [6] and in test [7] were 11.7 µM (active) and 72.6 µM (active), respectively.

Turning to `Cc1ccc2ccccc2c1C`, in test [6], the result was inactive.

With `CC12CC1(C)C(=O)N(c1cc(Cl)cc(Cl)c1)C2=O` (centres undefined), the compound was called inactive in test [1], in [2], in test [3], in test [4], in test [8] and in test [5]. For the same compound, in test [5], the AC50 is 63.2 µM (active).

As for `Oc1ccc(-c2ccccc2)cc1`, the compound was classed as inactive in test [1], in test [2], in test [3], in test [9], in test [4] and in test [8]. Also, the compound was called inactive in test [5].

As for `O=C(O)C(F)(F)C(F)(F)C(F)(F)C(F)(F)C(F)(F)C(F)(F)F`, the outcome in [6] and in [7] was inactive.

With `C[C@H]1CCCC(=O)CCC/C=C/c2cc(O)cc(O)c2C(=O)O1`, the call in test [1], in [2], in [9], in test [4], in [5] and in [6] was inactive. In test [7], the AC50 was 83.8 µM (active).

As to `CC(C)(c1ccccc1)c1ccc(O)c(C(C)(C)c2ccccc2)c1`, the outcome in [6] and in test [7] was inactive.

For `O=C1C2(Cl)C3(Cl)C4(Cl)C(Cl)(Cl)C5(Cl)C3(Cl)C1(Cl)C5(Cl)C24Cl` (centres undefined), the call in test [1], in test [2], in test [3], in test [4], in [8] and in test [6] was inactive. Further, the result in [7] was inactive. The AC50 in [5] was 10 µM (active).

In the case of `C[C@]12CCC(=O)C[C@@H]1CC[C@@H]1[C@@H]2CC[C@]2(C)[C@@H](O)CC[C@@H]12`, the compound was called inactive in [1], in test [2], in [3], in test [4] and in test [8]. The AC50 in [5] is 0.421 µM (active).

With `CCOP(=S)(OCC)SCSP(=S)(OCC)OCC`, the result in test [6] and in test [7] was inactive.

On to `COP(=O)(OC)O/C(=C\Cl)c1cc(Cl)c(Cl)cc1Cl`, for which the compound was called inactive in test [1], in test [2], in test [3], in test [8], in [5] and in test [6]. Further, the result in test [7] was inactive.

As to `Clc1ccc(C2(Cn3cncn3)CC(Br)CO2)c(Cl)c1` (centres undefined), the AC50 in [1] was 26.9 µM (active); in [8], 5.44 µM (active). Moreover, the call in test [1], in test [2], in test [3], in [9], in test [4] and in test [8] was inactive. The result in test [5], in test [6] and in test [7] was inactive.

On to `CC(=O)C=C(C)C`, for which the compound was called inactive in [1], in test [2], in test [3], in [9], in test [4] and in test [8]. The compound was called inactive in [5].

In the case of `O=S(=O)(c1ccc(Cl)cc1)c1ccc(Cl)cc1`, the compound was classed as inactive in test [1], in [2], in [3], in [9], in test [4] and in test [8]. For the same compound, the result in test [7] was inactive. The AC50 in test [5] is 19.8 µM (active); in [6], 9.92 µM (active).

For `Oc1c(I)cc(I)cc1I`, the compound was classed as inactive in [1], in test [2] and in test [3]. The AC50 in [3] is 26.3 µM (active); in test [9] it was 69.1 µM (active); in [4], 26 µM (active); in [8], 26.5 µM (active) and 25.7 µM (active); in test [5], 56.1 µM (active) and 16.2 µM (active).

`CC1(C)Cc2cccc(O)c2O1`: in test [6], the result was inactive.
